Bioassay records (PubChem BioAssay)
Efflux pump mplx: inhibitors of Candida antifungal efflux pumps expressed in yeast | S. cerevisiae Candida pump triplex, Nile Red efflux | inhibition, % at 10 µM | 330,000 tested, 0.44% active | AID 485275;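 active = plate passing quality check with inhibition over a set limit, or well fluorescence over plate mean plus 4 SD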;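 note: Nile Red retained in pooled yeast measured as flow cytometry median fluorescence; 0% = buffer negative control and 100% = Enniatin B positive control; higher means more Nile Red kept so more efflux inhibition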
Mot1-301 SUMO: inhibitors of SUMOylation pathway: yeast Mot1-301 growth rescue; AID 2716; S. cerevisiae Mot1-301 growth rescue, ATP luminescence, 38.5C; percent above DMSO median, 100 means doubled; 320,000 tested, 1% active; growth rescue, % at 18.8 µM;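 active = every valid replicate shows activation above 250% relative to neutral control wells; inactive = the rest, any valid replicate at or below 250%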;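 note: OY570 slx delta 5 strain wells were the positive control but not used for scaling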
ALR H2O2 inh: inhibitors of human sulfhydryl oxidase ALR; P55789; purified ALR, DTT oxidation, H2O2 HRP-luminol luminescence; inhibition, % (no concentration beside the values); 290,000 tested, 3.8% active; AID 485317;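 active = mean replicate inhibition above about 79%, with every replicate also reaching it, limit read from the data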
Bfl-1 A1 inh: inhibitors of the anti-apoptotic protein A1, read as caspase activation; 330,000 tested, 0.066% active; MEF A1-2A-BIM cells, Caspase-Glo 3/7 luminescence, 3 h; percent of clofoctol response, vehicle zero; caspase activation, % (no concentration beside the values);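 active = over half of replicate activation scores above 10%, or exactly half above 10 with the replicate mean above 10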
VLA-4 inh: inhibition in a human VLA-4 binding assay; VLA-4 expressing cells, ligand binding flow cytometry; 330,000 tested, 0.2% active; inhibition, % (about 7 µM as worked out from the volumes in the protocol); P13612; in the data active = inhibition above about 50%
Target sequence (P13612 whole entry, looked up): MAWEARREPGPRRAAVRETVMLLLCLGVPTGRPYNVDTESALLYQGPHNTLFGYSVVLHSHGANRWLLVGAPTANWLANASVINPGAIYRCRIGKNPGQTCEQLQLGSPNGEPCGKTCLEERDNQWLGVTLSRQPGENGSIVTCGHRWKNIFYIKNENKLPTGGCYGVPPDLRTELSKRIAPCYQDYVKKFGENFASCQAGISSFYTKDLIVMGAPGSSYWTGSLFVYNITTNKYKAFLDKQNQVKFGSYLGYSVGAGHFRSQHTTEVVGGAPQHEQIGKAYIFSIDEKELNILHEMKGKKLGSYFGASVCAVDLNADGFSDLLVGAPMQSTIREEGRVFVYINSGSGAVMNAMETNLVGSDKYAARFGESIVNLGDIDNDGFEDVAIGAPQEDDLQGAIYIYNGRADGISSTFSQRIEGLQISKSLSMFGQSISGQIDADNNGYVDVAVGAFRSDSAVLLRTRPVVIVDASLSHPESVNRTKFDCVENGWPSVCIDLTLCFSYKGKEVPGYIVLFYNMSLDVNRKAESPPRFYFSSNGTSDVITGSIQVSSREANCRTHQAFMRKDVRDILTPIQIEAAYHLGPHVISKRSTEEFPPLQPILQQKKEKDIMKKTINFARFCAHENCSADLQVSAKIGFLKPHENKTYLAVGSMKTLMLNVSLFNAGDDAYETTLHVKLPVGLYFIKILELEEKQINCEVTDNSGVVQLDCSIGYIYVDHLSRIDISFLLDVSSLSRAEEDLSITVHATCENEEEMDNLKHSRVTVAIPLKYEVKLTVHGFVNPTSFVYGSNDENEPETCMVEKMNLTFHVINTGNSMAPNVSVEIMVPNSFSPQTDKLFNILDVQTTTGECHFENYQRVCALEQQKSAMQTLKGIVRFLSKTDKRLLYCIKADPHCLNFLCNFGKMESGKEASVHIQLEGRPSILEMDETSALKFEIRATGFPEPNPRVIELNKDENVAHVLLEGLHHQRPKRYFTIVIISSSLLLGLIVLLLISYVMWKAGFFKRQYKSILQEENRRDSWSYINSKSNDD
AHR act: human AHR activation; P35869; AHR-responsive luciferase reporter cells, luminescence; activation, % at 5 µM; 320,000 tested, 2.5% active; AID 2796; in the data active = activation above about 47%;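 note: 0% = vehicle wells and 100% = reference agonist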
* marks the source's active call; other numbers are inactive results; / = no result shown. A selection: hits, their analogues and other compounds. The true share with any hit is near 7.2%.

SMILES	Efflux pump mplx	Mot1-301 SUMO	ALR H2O2 inh	Bfl-1 A1 inh	VLA-4 inh	AHR act
Cn1c(CCNC(=O)c2ccc(F)cc2)nc2ccccc21	0	19	-36	0	21	-3
COc1cccc(-c2sc3ccc(OC)cc3c2C#CCC(C)O)c1 (stereo not drawn)	0	-2	-1	-1	0	44
CCn1c(=O)n(CC)c2cc(N)ccc21	0	7	98*	0	8	0
C=CCOc1ccc(/C=C/C(=O)OCC(=O)NCC(=O)Nc2c(C)cc(C)cc2C)cc1	0	85	-1	0	-4	0
Cc1ccc(S(=O)(=O)Cc2ccc(C(=O)N3CCN(Cc4ccccc4)CC3)o2)cc1	0	-7	94*	0	-12	3
Fc1ccccc1/C=N/NC(=S)Nc1ccc(Cl)cc1Cl	0	-21	-15	0	-3	77*
CCCCOc1ccc(N(CC(=O)NC(C)(C)C)C(=O)CCC(=O)Nc2nccs2)cc1	0	-7	-7	0	2	5
O=C(CSc1nc2ccccc2s1)NCCCN1CCOCC1	0	5	-11	1	-5	6
CCCn1c(=N)n(CC(=O)OCC)c2ccccc21	0	7	-5	0	12	2
CCOc1ccc(CCNC(=O)C2CCC(=O)N2C2CCCCC2)cc1OCC (stereo not drawn)	0	1	-9	0	0	-1
CS(=O)(=O)N1CCc2cc(C(=O)OCC(=O)c3ccccc3)ccc21	0	-10	-4	-2	6	0
Cc1cccnc1NC(=O)C(C)N1C(=O)c2ccccc2C1=O (stereo not drawn)	0	-5	2	0	-4	66*
CCOC(=O)c1[nH]c(Cc2[nH]c(C(=O)OCC)c(C)c2CCC(=O)OC)c(CCC(=O)OC)c1C	0	198	-2	1	-3	-2
Cc1oc(-c2ccc(Cl)cc2)nc1CS(=O)CC(=O)NCc1ccco1 (stereo not drawn)	0	57	99*	0	15	0
COc1ccc(-c2cc3ccccc3n2CC(O)CN2CCN(CCO)CC2)cc1 (stereo not drawn)	0	-5	96*	1	13	0
COc1ccccc1Nc1nc(C)cs1	0	-6	99*	-2	-10	14
Cc1cc(NC(=O)c2cccc(Cl)c2)n[nH]1	0	-10	/	-5	24	71*
N#CCc1nn(-c2ccc(Cl)cc2)c(N)c1C#N	0	27	/	1	0	64*
COC(=O)C1=C(C)Nc2ccc(C)cc2S1	0	4	98*	-1	5	18
CCn1c(=O)c(-c2nc3ccccc3[nH]2)c(O)c2ccccc21	1	-16	4	0	13	69*
CC(=O)Nc1ccc(N)cc1	0	-20	89*	0	3	-1
CNCC(O)COc1ccccc1 (stereo not drawn)	0	27	-14	1	-3	1
c1ccc(-c2cccs2)nc1	0	-7	-2	2	-5	-2
Cc1cccc(NC(=O)CSc2nc(N)c(NC(=O)c3cccs3)c(=O)[nH]2)c1C	0	9	13	-1	3	1
COc1nc(NCCc2ccc(OC)c(OC)c2)nc(Nc2ccccc2)n1	0	2	1	-1	-24	48*
SMILES	Efflux pump mplx	Mot1-301 SUMO	ALR H2O2 inh	Bfl-1 A1 inh	VLA-4 inh	AHR act
O=c1ccsn1Cc1ccccc1	0	-49	98*	1	18	4
COc1ccc(Nc2cc(C)nc3ccc(OC)cc23)cc1	0	-11	5	0	4	40
Fc1ccc(N2CCN(C(=S)NCc3ccco3)CC2)cc1	0	5	42	-1	4	-2
CC1CN(C(=O)COC(=O)c2ccc(NC(=O)CC#N)cc2)CC(C)O1 (stereo not drawn)	0	18	99*	1	-1	0
O=[N+]([O-])c1ccccc1COc1ccc(Cl)c2cccnc12	0	-2	-21	-8	-1	72*
C=CCNC(=O)c1onc(CSc2ccc(C(C)C)cc2)c1C(=O)O	0	9	97*	-1	6	2
COc1ccccc1C(=O)Nc1ccc2c(c1)nc1n2CCSC1	0	7	99*	-4	7	12
CNC(=S)NNC(=O)c1sc(-c2cc(C)on2)nc1C	0	-8	/	1	-1	74*
CCN(CC)c1ccc(/C=N/N2CCN(Cc3ccccc3)CC2)cc1	0	531	/	0	10	8
CCNc1nc(Cl)nc(-c2cn(-c3ccccc3)c3ccccc23)n1	0	-7	-24	1	4	62*
COc1cc2c(cc1NC(=S)Nc1cccc3ccccc13)oc1ccccc12	0	0	15	0	-2	72*
O=c1cc(-c2cccc([N+](=O)[O-])c2)[nH][nH]1	0	-9	82*	1	6	3
COc1ccc(NC(=O)c2ccc(Cl)c(S(=O)(=O)NCC3CCCO3)c2)c(OC)c1 (stereo not drawn)	0	1	-15	0	3	6
CCOC(=O)c1cc(-c2ccccc2)sc1N	0	219	99*	0	8	0
CCOC(=O)/C=C(C)\C=C\c1c[nH]c2ccccc12	0	8	/	0	-17	53*
NC(=O)CCCn1c(C(=O)c2cc(Cl)c(N)c(Cl)c2)c2ccc(C(F)(F)F)cc2[n+]1[O-]	0	-8	28	0	-2	55*
CC(=O)c1ccccc1OC(=O)COc1ccc(Cl)cc1C	1	84	96*	0	6	1
Cc1ccc(-c2nc(CSCC(=O)NCCCN3CCOCC3)c(C)o2)cc1	0	-9	97*	0	6	-1
Cc1ccc(CNS(=O)(=O)c2ccc3c(c2)C(C)(C)C(=O)N3C)cc1	0	0	-29	0	-6	1
CCSC1=NSC2=NC(=O)/C(=C\c3coc4ccccc4c3=O)C(=N)N12	0	9	98*	-1	-423	40
O=C(Nc1ccccc1-c1nc2ccccc2s1)C1=COCCO1	0	-9	-6	1	38	93*
COc1ccc(NC(=O)CSc2nc(=O)n(CCN(C)C)c3c2CCCC3)cc1OC	0	-4	6	-1	2	2
Cc1ccc(C(=O)Nc2ccc(Oc3ccc(C(=O)O)c(C(=O)O)c3)cc2)cc1C	0	5	98*	-1	-7	2
Cc1ncsc1CCC(=O)N1CCCC(Nc2ccc(F)c(F)c2)C1 (stereo not drawn)	0	-3	35	0	7	-2
Cc1[nH]c2ccccc2c1N=Nc1c(C)n(C)n(-c2ccccc2)c1=O	1	46	99*	2	1	32
CC(C)(C)c1ccccc1OCC(=O)Nc1ccccc1C(=O)NCc1cccnc1	0	1	-37	0	-14	2
O=C(COC(=O)CN1CCSC1=O)Nc1ccc(F)cc1Cl	0	-11	-43	2	10	-1
Clc1ccc(N/N=C/c2ccncc2)cc1Cl	0	128	98*	-1	-6	24
